Rows were chosen to be rich in hits. Some 11% of all compounds tested hit in one or more screens of this group.
hNpr1 antagonist: Natriuretic polypeptide receptor (hNpr1) antagonism - Primary qHTS | AID 1347048, 2019 | HEK293 hNpr1 GloSensor cGMP, ANP-stimulated luminescence | 1.6% of 76,000 active | Atrial natriuretic peptide receptor 1 (Homo sapiens), P16066 | Potency, µM (top dose mostly 46.3 µM), for inactives: at the highest dose activity change, negative = inhibition, usual class: inhibitors; calls by dose curve; note: nearly all actives have a fitted effect of over 60% in size
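HEK293 cells stably expressing human Npr1 and cGMP GloSensor pGS-40F, loaded 2 h with 2% GloSensor reagent, given compound 30 min at room temperature. Luminescence read before and 20 min after 0.1 nM hNppA.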
FLuc inh: Firefly luciferase inhibition profiling of diverse chemical library using quantitative high-throughput screening; Luciferin 4-monooxygenase (Photinus pyralis), P08659; purified P. pyralis luciferase, luminescence, biochemical; Potency, µM (highest dose often 115 µM), most hits filed as inhibitors; 2.5% of 76,000 active; AID 1347043, 2019; note: nearly all actives have a fitted effect of over 65% in size
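Cell-free enzyme assay, 10nM P. pyralis luciferase, luciferin and ATP each at 10uM. Inhibition profiled over a 6-point titration, read as luminescence.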
HEK293 tox: Cytotoxic Profiling in HEK 293 Cell Line of Diverse Libraries Using Quantitative High-Throughput Screening; Potency, µM (top dose mostly 115 µM), inactives show top-dose activity change, negative = cytotoxicity, hits mostly inhibitors; 6.6% of 94,000 active; HEK 293 viability, ATP luminescence (CellTiter-Glo), 48-72 h; note: nearly all actives have a fitted effect of over 60% in size
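Cells seeded first (HEK 293, 250 cells/well), then compound added by pintool. Incubation ran 48 or 72 hr at 37 degree Celsius. CellTiter-Glo was added and luminescence imaged after 10 min at room temperature.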
NIH3T3 tox: Cytotoxic Profiling in NIH 3T3 Cell Line of Diverse Libraries Using Quantitative High-Throughput Screening; 4.3% of 94,000 active; Potency, µM (top dose mostly 96.7 µM), inactives show at the highest dose activity change, negative = cytotoxicity, usual class: inhibitors; NIH 3T3 viability, CellTiter-Glo ATP luminescence, 48-72 h; note: nearly all actives have a fitted effect of over 55% in size
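Viability of NIH 3T3 cells after 48 or 72 hr compound treatment at 37 °C was assessed by CellTiter-Glo, with luminescence imaged following a 10 min room-temperature step.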
* hit, by the source's call; i = inactive; ? = inconclusive; . = not tested or not shown; ! = a repeat was not active; [ ] = dose if it differs, or a comment. Unless noted, calls come from the whole dose curve; as a rule, active = well fitted curve in the direction sought with a large enough effect; inconclusive = small, poorly fitted or top-dose-only effect, or another doubt; inactive = no such curve, though single readings can be large; an effect the other way counts as inactive or inconclusive. % is set by controls: 0 for no effect and ±100 for the full control effect; potency is the fitted concentration of half-maximal effect.

SMILES	hNpr1 antagonist	FLuc inh	HEK293 tox	NIH3T3 tox
O=S(=O)(Cc1ccccc1)NC[C@H]1Cn2cc(-c3ccccc3)nc2CO1	4.8%[70.6 µM]	?	?	-17.9%[138 µM]
O=C(C1CCCN1C(=O)c1ccc(F)cc1)N1CCC(N2Cc3ccccc3C2=O)CC1 (stereo not given)	.	.	-2.1%	2.2%
CN(C)c1ccc(-c2nnc([C@H]3CCN(Cc4ccccn4)C3)o2)cc1	2.3%[70.6 µM]	?	?	-28.3%[174 µM]
CN(C)c1nc(-c2ccncc2)nc2c1CCN(C(=O)c1cc(=O)[nH]c(=O)[nH]1)C2	3.5%	i	i	1.2%
COc1cccc(CCC(=O)N2CCCC(c3nnnn3-c3ccccc3)C2)c1 (stereo not given)	.	.	-22.4%	?
COc1ccc(CN2CCCC3(C2)C(=NC2CCCC2)NC(=O)N3c2cccnc2)cc1 (stereo not given)	.	.	-10.4%	22.4µM*
CS(=O)(=O)NCCc1ccc(CC2CCN(C(=O)CC3CCCC3)CC2)cc1	.	.	?	39.8µM*
O=C(Cc1c[nH]c2ncc(-c3cccnc3)cc12)NCc1ccccc1	?	i	89.1µM*	35.5µM*
CN1CCN(C(=O)c2cccnc2)CC12CCC(=O)N(CC1CC1)CC2 (stereo not given)	5.7%	i	i	i
COc1cc(-c2onc(C)c2C(=O)NCCC(c2ccccc2)c2ccccc2)cc(OC)c1OC	-21.1%	i	35.5µM*	?
COc1ccc(F)cc1-c1ccc(CN2CCC(N[S+](=O)([O-])c3cccs3)C2)cc1 (stereo not given)	.	.	39.8µM*	?
CC1=C[C@@H](CNCc2ccccc2O)[C@H](C(C)C)C[C@H]1Cc1nc2c(C)cccc2[nH]1	?	i	?	?
COCCOCc1nc(C2CCN(C(=O)Nc3ccccc3F)C2)no1 (stereo not given)	.	.	-1.7%	-17.3%
O=C1CC2(CCN(C(=O)C3CCCN3C(=O)c3ccccc3Cl)CC2)Oc2ccccc2N1 (stereo not given)	.	.	-14.8%	-13.1%
Cn1ncc2c(C(=O)NCc3cccc(F)c3)cc(-c3ccccc3F)nc21	.	.	44.7µM*	?
Cc1c(C(=O)N2CC[C@](C)(O)[C@@H](O)C2)[nH]c2c(F)cccc12	4.5%	i	-0.8%	3.4%
O=C(Nc1ccc(Cl)cc1)N1CCC2(C1)C(=O)N(CCc1ccccc1)c1ccccc12 (stereo not given)	-11.2%	i	31.6µM*!	?
O=C(NCCC1CCN(C(=O)Nc2ccccc2)CC1)c1ccc(F)cc1	-14.5%	?	2.5%	-5.2%
O=C(c1ccc(Cl)cc1)N1CCC(N2CCNC2=O)CC1	.	.	i	i
Cc1ccc(C)c(NC(=O)Cn2c(-c3cccc(Cl)c3)nc(C)c(CCO)c2=O)c1	0.6%	i	-6.5%	-13.5%
CC(=O)Nc1ccc(CN2C[C@@H](F)[C@@H](OCc3nc4cc(C)c(C)cc4[nH]3)C2)cc1	0.5%[70.6 µM]	i	?	?
CC(=O)NCc1nnc2n1C(C(=O)Nc1ccc(C)cc1)CC2 (stereo not given)	.	.	i	-1.9%
Cc1ccc(-c2noc([C@@H]3C[C@H](NC(=O)Nc4cccc(F)c4)CN3C)n2)cc1	?	63.1µM*	63.1µM*	?
CN(C)c1cccc(C(=O)Nc2ncc(-c3cccc(F)c3)c3c2OCC3)c1	-11.9%[70.6 µM]	i	?	?
CCOC(=O)C1CCN(C(=O)c2ccc3oc(-c4cccnc4)nc3c2)CC1	.	.	-0.3%	-0.2%
SMILES	hNpr1 antagonist	FLuc inh	HEK293 tox	NIH3T3 tox
CC1=C[C@@H](CNS(=O)(=O)c2ccc(Cl)cc2)[C@H](C(C)C)C[C@H]1CC(=O)N1CCOCC1	?	i	?	31.6µM*
Cc1ccc(C)c(S(=O)(=O)N2CCCC(Cn3c(C)nc4cccnc43)C2)c1 (stereo not given)	?	i	39.8µM*	25.1µM*
Cc1ccccc1C(=O)N1CCCCC12Cc1ccccc1NC2=O (stereo not given)	15.1%[70.6 µM]	i	112µM*!	?
COc1ccc(CCNC(=O)c2c(C)noc2-c2ccc(OC(F)(F)F)cc2)cc1	-2.0%	i	50.1µM*	-16.3%
Cn1ncc2c(C(=O)NCc3cccc(F)c3)cc(-c3ccc(C(F)(F)F)cc3)nc21	.	.	39.8µM*	-28.9%
COc1ccc(-c2nc(C)nc3c2CN(C(=O)C2CC2)CC3)cc1	.	.	-10.6%[172 µM]	-15.9%[138 µM]
CCOCCNC(=O)c1cc(-c2ccccc2F)nc2c1cnn2C	.	.	-13.9%[172 µM]	?
COc1ccc(-n2nc(C3CCN(Cc4ccc(C)cc4)CC3)[nH]c2=O)cc1	-14.4%	i	39.8µM*!	?
CCC(CC)C(=O)NC[C@@H]1C=C(C)[C@H](Cc2nc3c(C)cccc3[nH]2)C[C@H]1C(C)C	-14.4%[70.6 µM]	i	44.7µM*	?
CC(C)c1cc(C(=O)N2CCn3nc(C(=O)Nc4ccccc4)cc3C2)n[nH]1	12.6µM*	?	?	?
CCOCC1(C)COc2ccc(C(=O)Nc3cccc(N(C)C)c3)cc2N1 (stereo not given)	0.2%[70.6 µM]	63.1µM*	?	?
CCc1cccc(NC(=O)C2CCN(C(=O)c3nnn4c3COC(c3ccc(C)cc3)C4)CC2)c1 (stereo not given)	-13.8%	35.5µM*	10µM*	22.4µM*
Cc1ccc(-c2cnc([C@@H]3COCCN3Cc3cn(C)c4ccccc34)[nH]2)cc1	?	i	56.2µM*	?
CNC(=O)c1cc(C)nc2onc(C3CCCN(C(=O)c4ccccc4)C3)c12 (stereo not given)	.	.	-1.1%	-12.9%
CN(C)CCNC(=O)C[C@@H]1CCNC[C@@H]1Cc1cc(-c2ccc(C(C)(C)C)cc2)on1	11.5%[70.6 µM]	i	31.6µM*	39.8µM*
CC1=C[C@@H](CN2C(=O)C(C)=C(C)C2=O)[C@H](C(C)C)C[C@H]1Cc1nc2ccccc2[nH]1	?	i	22.4µM*	25.1µM*
CC(C)CCN1CCC(N2CCN(C(=O)c3cc(F)cc(F)c3)CC2)C1=O (stereo not given)	2.9%	i	-25.5%	-5.5%
COC1CCOC2(CCN(C(=O)c3ccc4ccccc4n3)CC2)C1 (stereo not given)	-5.1%	i	-2.7%	i
Cc1ccccc1-n1nc(-c2c(C)nc3scc(CC(=O)NCC(C)C)n3c2=O)cc1C	-1.4%	i	i	4.4%
CCc1nc2cc(N3CCCC(C(=O)NC4CCCC4)C3)cnc2nc1CC (stereo not given)	6.0%	i	13.3%	-25.2%
Cc1cc(NC(=O)C2CCN(C(=O)c3ncn4c3COC(c3ccc(F)cc3)C4)CC2)ccc1Cl (stereo not given)	-3.1%	39.8µM*	-21.4%	?
CCc1nc2c(c(-c3ccc(Cl)cc3)n1)CN(S(=O)(=O)c1ccccc1)CC2	2.4%	i	4.6%	20µM*!
CC(=O)Nc1cccc(-c2ccc3c(n2)c(=O)ncn3Cc2ccccc2)c1	-7.4%[70.6 µM]	i	-5.5%[172 µM]	?
CC(C)(C)C(=O)N1CCN(Cc2ccccc2-c2cccnc2)CC1	.	.	100µM*	-28.9%[138 µM]
COC(=O)CNC(=O)c1nc2cccnc2n(-c2ccc(OC)cc2)c1=O	.	.	-4.2%	-15.3%

Screens: PubChem, National Center for Advancing Translational Sciences (NCATS)
